A number with no mark means an inactive call. Inconclusive results are not listed. A call without a number means that no potency is given here. The source made the active and inactive calls. Unless noted, the call rests on the fitted dose curve; in most records, active means well fitted curve in the direction sought with a large enough effect; inconclusive means small, poorly fitted or top-dose-only effect, or another doubt; inactive means no such curve, though single readings can be large; an effect the other way counts as inactive or inconclusive.
Columns and labels:
[1] = target: Cytochrome P450 1A2 (Homo sapiens) (UniProt P05177); experiment: p450-cyp1a2 (AID 410; calls by dose curve; further: potency means the concentration at half of the fitted maximal effect)
Summary of the method: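 20nM CYP1A2, 100uM Luciferin-ME (=Km), 100mM KPO4; cpd 10 min RT; +NADPH regen, 60 min RT; stop/detect 20 min; luminescence. Normalized to furafylline 57 uM = full inhibition.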

[2] = target: Glucocorticoid receptor (Homo sapiens) (UniProt P04150); experiment: GR-GFP Redistribution (AID 450;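 active means compounds whose dose series gives a full or clear partial fitted curve of increased nuclear translocation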; further: potency means the concentration at half of the fitted maximal effect); settings: U2OS GR-GFP nuclear translocation, laser cytometry, 2 h
[3] = target: Glucocorticoid receptor (Homo sapiens) (UniProt P04150); experiment: GR-EFC Redistribution (AID 451; calls by dose curve; further: potency means the concentration at half of the fitted maximal effect); settings: CHO-K1 GR-EFC translocation, beta-gal luminescence, 2 h
Summary of the method: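 CHO-K1 cells expressing nuclear EA and GR-ED fragments of b-gal; compounds titrated up to 46 uM final, 2 h at 37 C. GR nuclear translocation read as complemented b-gal luminescence after 1 h RT detection.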

[4] = target: Mitogen-activated protein kinase 10 (Mus musculus) (UniProt Q61831); experiment: JNK3 AlphaScreen Assay (AID 530; active means well fitted curve in either direction with a large enough effect, not every such curve was filed as active;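 further: kinase came from lysate of stimulated human HepG2 cells; signal reports phosphorylation of biotinylated GST-cJun 1-79 at Ser73 with 10 µM ATP; series mostly up to about 57 µM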)
Summary of the method: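 HepG2 lysate (IL-1b/TNFa pre-activated) + biotin-GST-cJun 1-79 + anti-pSer73 cJun; cpd titration, 15 min RT; ATP 10 uM start; Tris pH 7.6, MgCl2, DTT, vanadate; beads in EDTA buffer; AlphaScreen.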

[5] = target: 3',5'-cyclic-AMP phosphodiesterase 4B (Homo sapiens) (UniProt Q07343); experiment: qHTS Assay for Inhibitors of PDE-IV (AID 607; active means well fitted activation curve with a large enough effect in the main read-out, with a control signal flat, not every such curve was filed as active)
Summary of the method: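 The readout is membrane depolarisation from a cAMP-sensing CNG channel, detected with a potential dye at ex 535/em 590. Cells were HEK293-derived (endogenous PDE-IV) at 1000 cells/well, titrated up to 22.9 uM final.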

[6] = target: Cytochrome P450 2C9 (Homo sapiens) (UniProt P11712); experiment: qHTS Assay for Inhibitors and Substrates of Cytochrome P450 2C9 (AID 883); further: nearly all actives have a fitted effect of over 60% in size; further: potency means the concentration at half of the fitted maximal effect
Summary of the method: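 Human CYP2C9 (10nM) with Luciferin-H at 100uM (its KM) in 25mM KPO4; compound preincubated 10 min at 37C, then NADPH regeneration for 60 min at 37C. Luciferin read by luminescence after detection reagent; normalized to 57uM sulphaphenazole as full inhibition.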

[7] = target: Cytochrome P450 3A4 (Homo sapiens) (UniProt P08684); experiment: qHTS Assay for Inhibitors and Substrates of Cytochrome P450 3A4 (AID 884); further: potency means the concentration at half of the fitted maximal effect; nearly all actives have a fitted effect of over 50% in size
Summary of the method: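 Luminescent readout of luciferin produced by CYP3A4 (20 nM) dealkylation of Luciferin-PPXE, 25 uM (its KM). NADPH-driven reaction ran 60 min at RT after 10 min compound preincubation; data scaled to 57 uM ketoconazole as 100% inhibition.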

[8] = target: Cytochrome P450 3A4 (Homo sapiens) (UniProt P08684); experiment: qHTS Assay for Activators of Cytochrome P450 3A4 (AID 885); further: nearly all actives have a fitted effect of over 65% in size
Summary of the method: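 Activators are scored by enhanced luminescence from CYP3A4 conversion of luciferin-PPXE (25uM, equal to KM) to luciferin, after 60 min at RT with an NADPH-regenerating system.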

[9] = target: Cytochrome P450 2D6 (Homo sapiens) (UniProt P10635); experiment: qHTS Assay for Inhibitors and Substrates of Cytochrome P450 2D6 (AID 891);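 further: luciferin methyl ether substrate demethylated by CYP2D6 with NADPH regeneration; nearly all actives have a fitted effect of over 60% in size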
Summary of the method: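 Luminescent read-out of luciferin formed by 5 nM human CYP2D6 demethylating 30 uM Luciferin-ME EGE (Km level) over 60 min at room temperature after NADPH regeneration addition. Data normalized to full inhibition by 1.43 uM quinidine.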

[10] = target: Cytochrome P450 2C19 (Homo sapiens) (UniProt P33261); experiment: qHTS Assay for Inhibitors and Substrates of Cytochrome P450 2C19 (AID 899); further: nearly all actives have a fitted effect of over 60% in size; further: potency means the concentration at half of the fitted maximal effect
Summary of the method: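 5 nM human CYP2C19 with 10uM Luciferin-H EGE (at KM) in 50mM KPO4, compound preincubated 10 min at 37C, then NADPH regeneration for 60 min at 37C. Luciferin read by luminescence after detection reagent; normalized to 57uM ketoconazole as full inhibition.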

[11] = target: DNA dC->dU-editing enzyme APOBEC-3G (Homo sapiens) (UniProt Q9HC16); experiment: qHTS for inhibitors of Vif-A3G interactions: Validation (AID 588379)
Summary of the method: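 Yellow fluorescence (Ex 488, Em 500-530) of Vif-coexpressing HeLa A3G-eYFP cells, scanned by Acumen cytometer, reports blocked A3G degradation. Cells plated at 700/well overnight at 37 deg C before compound addition, then a further overnight compound incubation at 37 deg C.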

[12] = test system: Zika virus NS2B-NS3 protease; experiment: Primary screen GU AMC qHTS for Zika virus inhibitors (AID 1347154); further: nearly all actives have a fitted effect of over 70% in size; further: potency means the concentration at half of the fitted maximal effect
Summary of the method: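 Unlinked Zika NS2B hydrophilic domain–NS3 protease complex at 25 nM in 10 mM Tris-HCl pH 8.0, 0.01% Tween 20, with an AMC peptide substrate. Fluorescence change (340/450 nm) over 15 min at room temperature, normalized to controls, fitted to 4-parameter Hill.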

[13] = target: Ubiquitin carboxyl-terminal hydrolase 1 (Homo sapiens) (UniProt O94782); experiment: Inhibitors of USP1/UAF1: Pilot qHTS (AID 504865); further: nearly all actives have a fitted effect of over 35% in size; further: potency means the concentration at half of the fitted maximal effect
Summary of the method: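 Deubiquitinase activity followed as kinetic rhodamine fluorescence release from 150 nM Ub-Rho. 1 nM USP1/UAF1 with compound, after 15 min room-temperature preincubation, in HEPES pH 7.8 buffer containing TCEP, EDTA, BSA and Tween-20.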

Cytochrome P450 1A2 (Homo sapiens), sequence (P05177 whole entry, looked up): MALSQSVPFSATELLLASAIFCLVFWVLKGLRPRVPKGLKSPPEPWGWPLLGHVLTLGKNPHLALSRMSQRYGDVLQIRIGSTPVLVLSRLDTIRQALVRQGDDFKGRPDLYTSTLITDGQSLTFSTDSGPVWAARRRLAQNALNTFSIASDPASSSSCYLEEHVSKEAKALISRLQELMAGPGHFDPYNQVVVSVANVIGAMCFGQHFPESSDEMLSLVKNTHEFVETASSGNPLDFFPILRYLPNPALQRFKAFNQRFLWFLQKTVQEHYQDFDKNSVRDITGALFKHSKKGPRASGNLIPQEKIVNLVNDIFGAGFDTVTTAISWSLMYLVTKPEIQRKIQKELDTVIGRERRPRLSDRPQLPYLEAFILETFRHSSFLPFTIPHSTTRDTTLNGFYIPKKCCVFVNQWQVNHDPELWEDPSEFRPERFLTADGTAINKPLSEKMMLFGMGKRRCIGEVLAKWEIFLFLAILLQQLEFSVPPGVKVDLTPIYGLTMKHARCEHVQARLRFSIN
3',5'-cyclic-AMP phosphodiesterase 4B (Homo sapiens), sequence (Q07343 whole entry, looked up): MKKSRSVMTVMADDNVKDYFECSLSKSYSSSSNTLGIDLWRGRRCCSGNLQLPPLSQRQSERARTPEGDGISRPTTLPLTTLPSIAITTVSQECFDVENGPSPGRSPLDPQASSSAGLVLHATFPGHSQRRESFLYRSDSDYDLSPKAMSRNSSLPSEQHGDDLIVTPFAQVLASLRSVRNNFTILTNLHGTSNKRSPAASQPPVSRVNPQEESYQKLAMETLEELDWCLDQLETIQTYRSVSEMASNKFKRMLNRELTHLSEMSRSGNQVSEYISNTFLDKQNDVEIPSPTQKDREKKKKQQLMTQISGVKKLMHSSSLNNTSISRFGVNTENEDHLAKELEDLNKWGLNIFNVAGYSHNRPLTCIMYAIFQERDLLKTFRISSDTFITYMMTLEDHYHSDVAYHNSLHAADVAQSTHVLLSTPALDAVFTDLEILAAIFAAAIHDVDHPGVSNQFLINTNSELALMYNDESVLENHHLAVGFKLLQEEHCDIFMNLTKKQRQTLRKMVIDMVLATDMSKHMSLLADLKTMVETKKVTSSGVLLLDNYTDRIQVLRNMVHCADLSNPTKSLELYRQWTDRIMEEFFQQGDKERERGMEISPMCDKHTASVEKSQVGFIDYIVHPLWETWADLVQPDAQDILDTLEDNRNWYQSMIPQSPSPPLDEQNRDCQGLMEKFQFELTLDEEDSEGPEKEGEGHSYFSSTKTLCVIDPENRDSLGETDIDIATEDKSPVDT
Cytochrome P450 3A4 (Homo sapiens), sequence (P08684 whole entry, looked up): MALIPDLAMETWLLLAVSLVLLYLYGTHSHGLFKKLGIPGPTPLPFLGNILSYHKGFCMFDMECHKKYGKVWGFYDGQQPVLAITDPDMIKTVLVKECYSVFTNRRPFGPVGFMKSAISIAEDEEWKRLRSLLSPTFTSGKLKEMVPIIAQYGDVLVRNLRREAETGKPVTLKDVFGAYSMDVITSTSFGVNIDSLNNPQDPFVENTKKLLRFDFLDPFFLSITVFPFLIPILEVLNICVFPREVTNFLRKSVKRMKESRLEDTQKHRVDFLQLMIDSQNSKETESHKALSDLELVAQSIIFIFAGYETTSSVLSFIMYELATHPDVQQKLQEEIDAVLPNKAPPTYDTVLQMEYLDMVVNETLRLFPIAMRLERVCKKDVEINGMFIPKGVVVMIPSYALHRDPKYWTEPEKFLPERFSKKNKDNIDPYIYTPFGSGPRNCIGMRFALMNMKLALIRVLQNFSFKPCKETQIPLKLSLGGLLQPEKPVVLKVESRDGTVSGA
Glucocorticoid receptor (Homo sapiens), sequence (P04150 whole entry, looked up, the tested form may be a part): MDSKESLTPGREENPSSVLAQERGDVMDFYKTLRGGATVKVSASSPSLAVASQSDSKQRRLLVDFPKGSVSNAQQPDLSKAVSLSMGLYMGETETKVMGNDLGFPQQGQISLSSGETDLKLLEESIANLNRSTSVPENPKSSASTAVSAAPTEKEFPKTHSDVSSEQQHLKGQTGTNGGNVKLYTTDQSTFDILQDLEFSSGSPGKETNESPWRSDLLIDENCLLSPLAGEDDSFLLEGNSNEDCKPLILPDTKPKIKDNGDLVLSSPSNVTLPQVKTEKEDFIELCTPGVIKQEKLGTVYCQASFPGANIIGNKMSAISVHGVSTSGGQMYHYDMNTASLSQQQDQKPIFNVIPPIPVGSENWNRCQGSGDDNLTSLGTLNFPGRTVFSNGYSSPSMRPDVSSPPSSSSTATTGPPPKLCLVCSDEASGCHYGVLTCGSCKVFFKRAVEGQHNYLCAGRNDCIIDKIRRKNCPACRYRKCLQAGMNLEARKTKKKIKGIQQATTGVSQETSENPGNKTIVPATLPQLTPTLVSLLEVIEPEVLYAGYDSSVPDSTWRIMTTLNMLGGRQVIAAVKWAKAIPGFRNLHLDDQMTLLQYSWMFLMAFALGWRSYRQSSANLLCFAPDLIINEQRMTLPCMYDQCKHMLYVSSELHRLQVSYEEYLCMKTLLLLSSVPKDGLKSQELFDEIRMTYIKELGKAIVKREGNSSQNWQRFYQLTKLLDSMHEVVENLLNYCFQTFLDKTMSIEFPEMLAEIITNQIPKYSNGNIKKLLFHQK
DNA dC->dU-editing enzyme APOBEC-3G (Homo sapiens), sequence (Q9HC16 whole entry, looked up): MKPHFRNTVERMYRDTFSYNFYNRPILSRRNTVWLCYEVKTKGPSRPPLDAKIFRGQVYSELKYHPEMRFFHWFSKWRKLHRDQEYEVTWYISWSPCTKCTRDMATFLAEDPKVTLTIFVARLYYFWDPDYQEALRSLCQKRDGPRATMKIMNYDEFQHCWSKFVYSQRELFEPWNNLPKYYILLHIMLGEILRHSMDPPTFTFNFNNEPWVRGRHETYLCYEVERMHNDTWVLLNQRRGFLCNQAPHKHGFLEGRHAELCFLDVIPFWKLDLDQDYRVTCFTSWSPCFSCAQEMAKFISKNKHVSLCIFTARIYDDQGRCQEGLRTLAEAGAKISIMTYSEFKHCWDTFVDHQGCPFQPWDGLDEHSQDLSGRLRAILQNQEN
Ubiquitin carboxyl-terminal hydrolase 1 (Homo sapiens), sequence (O94782 whole entry, looked up): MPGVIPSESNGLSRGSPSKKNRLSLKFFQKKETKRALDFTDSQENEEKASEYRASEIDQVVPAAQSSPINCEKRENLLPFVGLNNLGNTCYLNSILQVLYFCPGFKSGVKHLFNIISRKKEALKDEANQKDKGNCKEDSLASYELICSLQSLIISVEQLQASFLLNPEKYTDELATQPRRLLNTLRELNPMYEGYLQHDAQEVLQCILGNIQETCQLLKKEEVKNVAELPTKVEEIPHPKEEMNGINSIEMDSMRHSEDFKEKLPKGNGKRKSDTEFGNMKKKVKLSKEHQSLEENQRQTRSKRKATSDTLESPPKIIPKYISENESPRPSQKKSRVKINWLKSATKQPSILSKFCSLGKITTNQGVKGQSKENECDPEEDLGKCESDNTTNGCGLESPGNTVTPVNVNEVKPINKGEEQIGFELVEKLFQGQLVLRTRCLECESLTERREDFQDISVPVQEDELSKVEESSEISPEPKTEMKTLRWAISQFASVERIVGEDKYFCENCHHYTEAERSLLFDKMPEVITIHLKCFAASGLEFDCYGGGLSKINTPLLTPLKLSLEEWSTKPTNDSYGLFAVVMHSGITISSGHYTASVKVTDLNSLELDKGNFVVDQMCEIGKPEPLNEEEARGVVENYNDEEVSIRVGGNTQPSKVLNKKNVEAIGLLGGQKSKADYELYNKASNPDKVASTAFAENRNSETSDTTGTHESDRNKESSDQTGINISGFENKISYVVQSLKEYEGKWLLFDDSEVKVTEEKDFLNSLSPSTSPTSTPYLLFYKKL
Cytochrome P450 2C9 (Homo sapiens), sequence (P11712 whole entry, looked up): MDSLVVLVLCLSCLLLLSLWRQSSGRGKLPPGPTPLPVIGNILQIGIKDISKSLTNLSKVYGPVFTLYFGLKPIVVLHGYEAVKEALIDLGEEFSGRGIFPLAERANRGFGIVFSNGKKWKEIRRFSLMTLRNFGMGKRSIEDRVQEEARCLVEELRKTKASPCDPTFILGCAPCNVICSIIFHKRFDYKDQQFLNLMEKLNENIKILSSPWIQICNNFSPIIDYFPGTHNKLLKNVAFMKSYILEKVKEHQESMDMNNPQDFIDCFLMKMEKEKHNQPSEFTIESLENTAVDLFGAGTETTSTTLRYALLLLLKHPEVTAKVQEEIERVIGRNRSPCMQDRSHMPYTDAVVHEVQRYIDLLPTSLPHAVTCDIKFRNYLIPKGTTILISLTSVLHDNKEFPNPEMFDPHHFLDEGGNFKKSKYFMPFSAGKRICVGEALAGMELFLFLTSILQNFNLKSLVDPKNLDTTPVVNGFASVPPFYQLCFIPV
Cytochrome P450 2C19 (Homo sapiens), sequence (P33261 whole entry, looked up): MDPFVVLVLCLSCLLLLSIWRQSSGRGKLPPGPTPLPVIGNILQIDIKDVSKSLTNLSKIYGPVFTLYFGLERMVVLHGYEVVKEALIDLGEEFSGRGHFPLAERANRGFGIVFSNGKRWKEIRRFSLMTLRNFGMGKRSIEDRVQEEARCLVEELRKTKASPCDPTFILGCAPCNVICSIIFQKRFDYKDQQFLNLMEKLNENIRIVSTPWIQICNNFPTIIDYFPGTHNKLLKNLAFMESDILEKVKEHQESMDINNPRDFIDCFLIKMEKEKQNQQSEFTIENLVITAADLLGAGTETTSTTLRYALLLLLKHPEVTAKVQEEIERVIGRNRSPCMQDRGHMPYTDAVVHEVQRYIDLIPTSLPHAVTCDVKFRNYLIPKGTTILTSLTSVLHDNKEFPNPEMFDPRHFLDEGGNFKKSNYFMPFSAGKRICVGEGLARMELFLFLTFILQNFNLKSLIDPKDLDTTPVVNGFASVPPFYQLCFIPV

Row | SMILES | Potency [1] | Potency [2] | Potency [3] [µM] | Potency [4] | Potency [5] | Potency [6] | Potency [7] | Potency [8] | Potency [9] | Potency [10] | Potency [11] | Potency [12] | Potency [13]
1 | Cc1ccc(C(=O)Cn2c3c(sc2=N)CCCC3)cc1 | 1 µM (active) | > 46 µM | > 46 | inactive | inactive | inactive | 6.31 µM (active) | inactive | inactive | inactive | inactive | inactive | 
2 | N[C@@H](Cn1ccc(=O)n(Cc2ccccc2C(=O)O)c1=O)C(=O)O | inactive | > 46 µM | > 46 | inactive | inactive |  |  |  |  |  | inactive | inactive | inactive
3 | N=C(N)SCCc1ccc(OCc2ccc([N+](=O)[O-])cc2)cc1 |  | > 46 µM | > 46 | inactive | inactive |  |  |  |  |  | inactive | inactive | inactive
4 | CN(CCc1ccc(Cl)c(Cl)c1)C[C@@H](O)COc1ccc(NS(C)(=O)=O)cc1 | 15.8 µM (active) | > 46 µM | > 46 | inactive | inactive | 2.51 µM (active) |  | inactive |  | 2 µM (active) | inactive | inactive | 
5 | N#C[C@H](Cc1ccc(O)cc1)c1ccc(O)cc1 | 12.6 µM (active) |  |  | inactive | inactive |  |  | inactive |  |  | inactive | inactive | inactive
6 | C[N+](C)(CCCCCC[N+](C)(C)CCCN1C(=O)c2ccccc2C1=O)CCCN1C(=O)c2ccccc2C1=O |  | > 46 µM | > 46 | inactive |  |  |  |  |  |  | inactive | inactive | inactive
7 | O=C(O)COc1cccc(-c2ocnc2-c2nc(-c3ccccc3)c(-c3ccccc3)o2)c1 |  | > 46 µM | > 46 | inactive | inactive |  |  |  |  |  | inactive | inactive | 39.8 µM (active)
8 | COC(=O)Nc1ccc2[nH]cc(CCNC(C)=O)c2c1 | 0.316 µM (active) | > 46 µM | > 46 | inactive | inactive |  |  |  |  |  | inactive | inactive | inactive
9 | CCCCCCCCCCCC(=O)O[C@H](CC(=O)O)C[N+](C)(C)C | inactive | > 46 µM | > 46 | inactive | inactive |  |  |  |  |  | inactive | inactive | inactive
10 | C[C@@]1(C(=O)O)NCCc2cc(O)c(O)cc21 | inactive | > 46 µM | > 46 |  | inactive |  |  | inactive |  |  | inactive | 11.9 µM (active) | 56.2 µM (active)
11 | COc1ccc([N+](=O)[O-])c2c1CCN2C(=O)CC[C@H](N)C(=O)O |  | 4.81 µM (active) | > 46 | inactive | inactive |  |  |  |  |  | inactive | inactive | inactive

From PubChem BioAssay (NCATS)
